Assay results taken from PubChem BioAssay (NCI).
Compounds without any hit were thinned out: in the full panel of roughly 83,000, 20% have a hit.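 Results are percent growth after 48 hours of single-concentration exposure. 100 means growth as in untreated cells, lower positive values show inhibition; negative values down to -100 show cell death.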 Activity calls are given as the source filed them. Rule for the calls: active = growth percent below 10; inactive = the rest.

Experiments:
Assay in all cases: NCI-60 one-dose screen, 48 h (100 = growth as untreated, 0 = no growth, -100 = all killed)
[1] = system: NCI-H23 lung; details: 10 µM unless noted
[2] = system: NCI-H226 lung; details: 10 µM unless noted
[3] = system: NCI-H322M lung; details: 10 µM unless noted
[4] = system: HOP-62 NSCLC; details: 10 µM unless noted
[5] = system: NCI-H460 lung; details: 10 µM unless noted
[6] = system: HOP-92 NSCLC; details: 10 µM
[7] = system: A549/ATCC NSCLC; details: 10 µM unless noted
[8] = system: 786-0 renal; details: 10 µM unless noted
[9] = system: COLO 205 colon; details: 10 µM unless noted
[10] = system: DU-145 prostate; details: 10 µM unless noted
[11] = system: K-562 leukemia; details: 10 µM unless noted
[12] = system: MALME-3M melanoma; details: 10 µM unless noted
[13] = system: MDA-MB-231 breast; details: 10 µM unless noted
[14] = system: RXF 393 renal; details: 10 µM unless noted
[15] = system: SF-268 CNS; details: 10 µM unless noted
[16] = system: SF-295 CNS; details: 10 µM unless noted
[17] = system: SF-539 CNS; details: 10 µM unless noted
[18] = system: UACC-257 melanoma; details: 10 µM unless noted
[19] = system: M14 melanoma; details: 10 µM unless noted
[20] = system: NCI-H522 lung; details: 10 µM unless noted

Measured: growth

Nc1nc(Nc2ccccc2SSc2ccccc2Nc2nc(N)nc(-c3ccccc3)n2)nc(-c2ccccc2)n1
active: [7] 3.73%
inactive: [1] 50.8% | [2] 59% | [3] 92.4% | [4] 17.1% | [5] 53.2% | [6] 69.7% | [8] 68.2% | [9] 115% | [10] 69.4% | [11] 62.6% | [12] 104% | [13] 62.6% | [14] 50.2% | [15] 49% | [16] 26.1% | [17] 96.2% | [18] 108% | [19] 91.9%

Cc1ccc(-c2nnc(SCc3ccc(O)c4ncccc34)o2)cc1
active: [5] 2.77% | [12] 1.77% | [16] 5.77% | [18] 9.75%
inactive: [1] 27.9% | [2] 45.2% | [3] 26.3% | [4] 19.7% | [6] 10.4% | [20] 26.6% | [8] 24.5% | [9] 88.2% | [10] 28.7% | [11] 11.3% | [13] 41.7% | [15] 21.2% | [17] 14.9%

Cc1nc2ncc(-c3ccc4ncnc(NCc5ccccc5)c4c3)cc2[nH]1
active: [14] -18.1%
inactive: [1] 67.6% | [2] 64.6% | [3] 65.7% | [4] 38.9% | [5] 89.2% | [6] 17.4% | [7] 77.5% | [8] 48.3% | [9] 84.4% | [10] 27.4% | [11] 84.2% | [12] 63.4% | [13] 24.4% | [15] 37.6% | [16] 61.5% | [17] 60.6% | [18] 75.7% | [19] 81.4%

O=C(Nc1ccc(N=Cc2c(O)[nH]c3ccccc23)cc1)Nc1nccs1
active: [14] -20.5%
inactive: [1] 37.8% | [2] 30% | [3] 52.8% | [4] 37.3% | [5] 16.8% | [6] 49.8% | [7] 56.6% | [8] 52.9% | [9] 25.7% | [10] 40.5% | [11] 17.3% | [12] 46.9% | [13] 47.9% | [15] 77.2% | [16] 70.6% | [17] 33.6% | [18] 71.6% | [19] 18.5%

Cc1nc(-c2ccccc2O)ccc1C(=O)N=Nc1c(O)[nH]c2ccc(Br)cc12
inactive: [1] 96.2% | [2] 81.4% | [3] 99.5% | [4] 84.3% | [5] 99.8% | [6] 62.1% | [20] 97% | [8] 102% | [9] 105% | [10] 113% | [11] 113% | [12] 85.4% | [13] 87.6% | [15] 96.7% | [16] 104% | [17] 95.7% | [18] 104%

Cn1ccnc1C(=O)/C=C/c1ccc(CNC(=O)c2ccc(F)cc2)cc1
inactive: [2] 51.7% | [3] 29.7% | [4] 41.6% | [6] 62.3% | [20] 24.3% | [8] 21.9% | [9] 42.8% | [10] 13.2% | [11] 11.3% | [12] 84% | [13] 11% | [16] 49.1% | [18] 80.6%
active: [1] 5.81% | [5] -27.1% | [15] 9.43% | [17] -20%

c1ccc(C(c2nc3ncncc3[nH]2)N2CSc3nc4ccccc4n3C2)cc1 (stereo unspecified)
inactive: [1] 107% | [2] 98.7% | [3] 106% | [4] 96.6% | [5] 107% | [6] 91.5% | [20] 98.2% | [8] 101% | [9] 110% | [10] 110% | [11] 96.5% | [12] 81.1% | [13] 98.9% | [15] 98.1% | [16] 101% | [17] 95.3% | [18] 104%

COc1ccc2c(c1)c(CC(=O)[Se]CC#N)c(C)n2C(=O)c1ccc(Cl)cc1
inactive: [2] 29.6% | [4] 14.1% | [5] 14.5% | [6] 26.3% | [8] 47.3% | [11] 14.5% | [15] 35.6%
active: [1] -11.3% | [3] -1.05% | [20] -51.3% | [9] -24.8% | [10] -37.1% | [12] 6.79% | [13] 9.39% | [16] -11.7% | [17] 9.61% | [18] -10%

CC(=O)C1=C(C)NC(NNC(N)=S)=NC1c1ccccc1 (stereo unspecified)
inactive: [1] 92.8% | [2] 99.7% | [3] 101% | [4] 71.8% | [5] 104% | [6] 78.4% | [7] 87.9% | [8] 83% | [9] 106% | [10] 90.9% | [11] 113% | [12] 110% | [13] 77% | [14] 45.5% | [15] 84.8% | [16] 102% | [17] 96.7% | [18] 104% | [19] 92.9%

Nc1nc(Nc2ccccc2SSc2ccccc2Nc2nc(N)nc(-c3ccc4ccccc4c3)n2)nc(-c2ccc3ccccc3c2)n1
inactive: [1] 49.9% | [2] 59% | [3] 91.7% | [4] 28.8% | [5] 61.1% | [6] 92.4% | [8] 82.6% | [9] 106% | [10] 60.7% | [11] 69.7% | [12] 93.1% | [13] 60.9% | [14] 79.5% | [15] 74.9% | [16] 67.7% | [17] 99% | [18] 112% | [19] 95%
active: [7] 2.94%

CCc1cccc(NC(=O)CNc2cc(S(=O)(=O)N(C)C)cc(C)c2C)c1
inactive: [1] 81.4% | [2] 77% | [3] 105% | [4] 73.8% | [5] 102% | [6] 72% | [7] 85.2% | [8] 85.2% | [9] 111% | [10] 80.3% | [11] 85% | [12] 106% | [13] 78% | [14] 37.7% | [15] 75% | [16] 91.6% | [17] 90.7% | [18] 101% | [19] 100%

Oc1[nH]c2ccccc2c1Nn1c(N=N/C=c2/ccc3c(c2)C=NN=3)n[nH]c1=S
inactive: [1] 89.6% | [2] 93.9% | [3] 107% | [4] 75.6% | [5] 110% | [6] 76.6% | [7] 99.9% | [8] 96.7% | [9] 30.9% | [10] 99.1% | [11] 101% | [12] 109% | [13] 75.6% | [14] 85.4% | [15] 96.9% | [16] 106% | [17] 94% | [18] 110% | [19] 106%

O=C(NNc1nc2cc(F)c(F)cc2n2c(CN3CC4CNCC4C3)ccc12)c1cnccn1 (stereo unspecified)
active: [5] 1.73% | [12] 7.02% | [16] 5.87% | [17] 8.64% | [18] 7.77%
inactive: [1] 26.7% | [2] 16.8% | [3] 26.7% | [4] 10.8% | [6] 37.4% | [20] 11.2% | [8] 16.5% | [9] 11.4% | [10] 22.1% | [11] 14.1% | [13] 39.6% | [15] 15.8%

C=CC(=O)N1CC=C(c2cc3c(N[C@H](C)c4ccccc4)ncnc3[nH]2)CC1
inactive: [1] 78.4% | [2] 58.7% | [3] 27.2% | [4] 58.1% | [5] 101% | [6] 39% | [7] 60.4% | [8] 49.9% | [9] 92.1% | [10] 40.3% | [11] 84.2% | [12] 104% | [13] 47.8% | [15] 63.4% | [16] 79% | [17] 60.1% | [18] 102% | [19] 100%
active: [14] -27.6%

N/C(=N\C(N)=N\c1nc2ccccc2s1)c1ccc2ccccc2c1
active: [4] -28% | [7] 9.92%
inactive: [1] 53.2% | [2] 62.7% | [3] 96.8% | [5] 68.1% | [6] 88.6% | [8] 87.9% | [9] 109% | [10] 69% | [11] 69.3% | [12] 91.3% | [13] 67.9% | [14] 91.8% | [15] 78.9% | [16] 74.6% | [17] 102% | [18] 109% | [19] 97.5%

C/C(=N\O)[C@H]1C[C@]23CC[C@]4(C)[C@H](CC[C@@H]5[C@@]6(C)CC/C(=N/O)C(C)(C)[C@@H]6CC[C@]54C)[C@H]2[C@H](C)C1(C)OC3
inactive: [1] 96.5% | [2] 91.9% | [3] 114% | [4] 88.5% | [5] 106% | [6] 106% | [7] 94.7% | [8] 92.1% | [9] 116% | [10] 94.4% | [11] 101% | [12] 106% | [13] 99% | [14] 58.1% | [15] 89.4% | [16] 101% | [17] 103% | [18] 110% | [19] 105%

COc1ccccc1C(=O)Nc1cccc2c1C(=O)C(=O)C=C2
inactive: [1] 85.5% | [2] 99.9% | [3] 112% | [4] 94.8% | [5] 103% | [6] 113% | [7] 88.7% | [8] 92.2% | [9] 71.5% | [10] 93.6% | [11] 63.2% | [12] 95.4% | [13] 80.7% | [14] 62.4% | [15] 87% | [16] 98.8% | [17] 103% | [18] 106% | [19] 119%
